Results on 27 compounds are retold here after PubChem BioAssay AID1479146 (National Center for Advancing Translational Sciences (NCATS), 2020).

Records with an inconclusive call do not appear. Values without a mark were called inactive. The source made the active and inactive calls. Calls come from the whole dose curve.

The assay in a line: Confirmatory qHTS for Huh7 cytotoxicity: counterscreen for inhibitors of MERS-S pseudo-typed particle cell entry. As to conditions: viability; series mostly up to 57.1 µM; activity change, negative = cytotoxicity: at the top concentration.
With `Cc1cc(C(C#N)c2ccc(Cl)cc2)c(Cl)cc1NC(=O)c1cc(I)cc(I)c1O` (configuration not stated), the “activity change, negative = cytotoxicity” value was -19.4%.

Consider `Cc1cc(-n2c(=O)[nH]c(=O)n(C)c2=O)ccc1Oc1ccc(S(=O)(=O)C(F)(F)F)cc1`, for which the “activity change, negative = cytotoxicity” value is -28%. For `N=C(N)c1ccc(OCCCCCOc2ccc(C(=N)N)cc2)cc1`, the “activity change, negative = cytotoxicity” value is -28.4%. Same read-out and setting: the result for `CC[C@@H]([C@H](C)O)n1ncn(-c2ccc(N3CCN(c4ccc(OC[C@@H]5CO[C@@](Cn6cncn6)(c6ccc(F)cc6F)C5)cc4)CC3)cc2)c1=O` reads -5.11%; that for `N/C(=N\N=C\c1ccc(Cl)cc1)N/N=C/c1ccc(Cl)cc1`, -18.1%. With `CC(C)C[C@H](NC(=O)[C@H](CCc1ccccc1)NC(=O)CN1CCOCC1)C(=O)N[C@@H](Cc1ccccc1)C(=O)N[C@@H](CC(C)C)C(=O)[C@@]1(C)CO1`, the Potency is 0.192 µM (active). `CCN1CCN(Cc2ccc(Nc3ncc(F)c(-c4cc(F)c5nc(C)n(C(C)C)c5c4)n3)nc2)CC1`: the Potency was 8.57 µM (active). Turning to `Cc1c(N)nc(C(CC(N)=O)NCC(N)C(N)=O)nc1C(=O)NC(C(=O)NC(C)C(O)C(C)C(=O)NC(C(=O)NCCc1nc(-c2nc(C(=O)NCCCN[C@@H](C)c3ccccc3)cs2)cs1)C(C)O)C(O[C@@H]1O[C@@H](CO)[C@@H](O)[C@H](O)[C@@H]1O[C@H]1O[C@H](CO)[C@@H](O)[C@H](OC(N)=O)[C@@H]1O)c1cnc[nH]1` (some centres not stated), the “activity change, negative = cytotoxicity” value is -9.73%. As to `CN(C)[C@@H](CCOc1cccc2ccccc12)c1ccccc1`, the “activity change, negative = cytotoxicity” value is -14.8%.

On to `CCC(C)(C)C(=O)O[C@H]1C[C@@H](C)C=C2C=C[C@H](C)[C@H](CC[C@@H]3C[C@@H](O)CC(=O)O3)[C@H]21`, for which the “activity change, negative = cytotoxicity” value was 0%. With `CC[C@H](C)C(=O)O[C@H]1C[C@@H](C)C=C2C=C[C@H](C)[C@H](CC[C@@H]3C[C@@H](O)CC(=O)O3)[C@H]21`, the “activity change, negative = cytotoxicity” value is -14.4%. `C[n+]1c2cc(N)ccc2cc2ccc(N)cc21` (tested in a mixture with another compound): the Potency was 3.83 µM (active). The same measure, in the same setting: for `O=C(Nc1ccc([N+](=O)[O-])cc1Cl)c1cc(Cl)ccc1O` the value was 3.83 µM (active). Consider `CCCCCCCCCCCCOCCOCCOCCOCCOCCOCCOCCOCCOCCO`, for which the “activity change, negative = cytotoxicity” value is -10.8%.

On to `CN1CCC(=C2c3ccccc3CCc3sccc32)CC1`, for which the “activity change, negative = cytotoxicity” value was 0%. As to `C=C(C)[C@H]1Cc2c(ccc3c2O[C@@H]2COc4cc(OC)c(OC)cc4[C@@H]2C3=O)O1`, the Potency was 6.81 µM (active). In the case of `C=C1c2c(Cl)ccc(O)c2C(O)=C2C(=O)[C@@]3(O)C(O)=C(C(N)=O)C(=O)[C@@H](N(C)C)[C@@H]3[C@@H](O)[C@H]12`, the “activity change, negative = cytotoxicity” value is -20.1%. Still for that read-out and setting: the result for `CCOc1cc2ncc(C#N)c(Nc3ccc(OCc4ccccn4)c(Cl)c3)c2cc1NC(=O)/C=C/CN(C)C` reads -7.24% [at 11.2 µM]. Same read-out and setting: for `CC(C)(C)NC(=O)[C@H]1CC[C@H]2[C@@H]3CC[C@H]4NC(=O)C=C[C@]4(C)[C@H]3CC[C@]12C` the value was -4.87%; for `COc1cc(N)c(Cl)cc1C(=O)NC1CCN(CCCOc2ccc(F)cc2)CC1OC` (configuration not stated), -20%; for `O=c1c(C2CC(c3ccc(-c4ccc(Br)cc4)cc3)Cc3ccccc32)c(O)sc2ccccc12` (configuration not stated), 3.5%.

Take `C=CC1(C)CC(=O)C2(O)C(C)(O1)C(OC(C)=O)C(OC(=O)CCN(C)C)C1C(C)(C)CCC(O)C12C` (configuration not stated): the “activity change, negative = cytotoxicity” value is -10.2%. In the case of `Nc1ccn([C@@H]2O[C@H](CO)[C@@H](O)C2(F)F)c(=O)n1`, the “activity change, negative = cytotoxicity” value is -18.8%. Turning to `CC(CN(C)C)CN1c2ccccc2CCc2ccccc21` (configuration not stated), the “activity change, negative = cytotoxicity” value is 2.82%. As for `C=CC(=O)Nc1cc(Nc2nccc(-c3cn(C)c4ccccc34)n2)c(OC)cc1N(C)CCN(C)C`, the Potency was 10.8 µM (active). The same measure, in the same setting: the result for `c1ccc2c(c1)Sc1ccccc1N2CC1CN2CCC1CC2` (configuration not stated) reads 30.4 µM (active). As for `CC(C)OC(=O)OCOP(=O)(CO[C@H](C)Cn1cnc2c(N)ncnc21)OCOC(=O)OC(C)C`, the “activity change, negative = cytotoxicity” value is -12.7%.
